Growth data for 14 compounds are collected here from PubChem BioAssay (NCI).

About 83,000 compounds went through this panel and 20% of them were active in at least one assay; those are over-represented in the sample as a whole.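 Method: cells in 96-well plates; compound added at one concentration; 48 h incubation; percent growth measured; values under 10 scored active.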 A number with no mark means an inactive call. Activity calls are given as the source filed them.

Assay in all cases: NCI-60 one-dose screen, 48 h (100 = growth as untreated, 0 = no growth, -100 = all killed)
Holding throughout (details): 10 µM unless noted

Assay [1] concerns NCI-H23 lung.
Assay [2] concerns NCI-H226 lung.
In assay [3] the test system is NCI-H322M lung.
Assay [4] concerns HOP-62 NSCLC.
The test system of assay [5] is NCI-H460 lung.
The subject of assay [6] is HOP-92 NSCLC.
Assay [7] relates to NCI-H522 lung.
Assay [8] concerns A549/ATCC NSCLC.
The test system of assay [9] is 786-0 renal.
Assay [10] relates to COLO 205 colon.
Assay [11] concerns DU-145 prostate.
In assay [12] the test system is K-562 leukemia.
The subject of assay [13] is MALME-3M melanoma.
Assay [14] concerns MDA-MB-231 breast.
Assay [15] relates to RXF 393 renal.
In assay [16] the test system is SF-268 CNS.
Assay [17] deals with SF-295 CNS.
In assay [18] the test system is SF-539 CNS.
Assay [19] has as its system UACC-257 melanoma.
Assay [20] deals with M14 melanoma.

`O=c1ccc2nc(-c3ccccc3)nn(-c3ccccn3)c-2c1`: the growth is 90.8% in assay [1]; 91.9% in [2]; 102% in [3]; 95.9% in assay [4]; 106% in assay [5]; 55.8% in [6]. Further, the growth is -59.7% (active) in assay [7]; 103% in assay [8]; 63.5% in assay [9]; -68.8% (active) in assay [10]; 105% in assay [11]; -24.3% (active) in assay [12]. Also, the growth is 50.1% in [13]; 91.1% in assay [14]; 26.8% in assay [15]; 96.6% in [16]; 103% in assay [17]; 99.5% in assay [18]. For the same compound, the growth in assay [19] was 72.3%; in assay [20], 105%.

On to `c1ccc(Cn2cc3c(c2)-c2nc(Nc4ccccc4)ncc2CC3)cc1`, for which the growth in assay [1] is 71.7% [100 µM]; in [2], 87.1% [100 µM]; in [3] it was 78.2% [100 µM]; in [4] it was 85.8% [100 µM]; in [5] it was 82.7% [100 µM]; in assay [6], 50.4% [100 µM]. The growth was 80% [100 µM] in assay [7]; 81.9% [100 µM] in assay [8]; 97.3% [100 µM] in [9]; 106% [100 µM] in assay [10]; 83.2% [100 µM] in [11]; 108% [100 µM] in assay [12]. The growth in assay [13] is 83.5% [100 µM]; in assay [14], 65.2% [100 µM]; in assay [15], 48.6% [100 µM]; in assay [16] it was 76.9% [100 µM]; in assay [17] it was 57.6% [100 µM]; in [18] it was 64.3% [100 µM]. Moreover, the growth in [19] is 98.2% [100 µM]; in assay [20], 92.9% [100 µM].

With `O=C(Nc1ncc(Cc2ccccc2)s1)c1ccc2c(c1)OCCO2`, the growth in assay [1] was 30.8%; in assay [2] it was 12.8%; in assay [3], 50.1%; in assay [4], 25.5%; in assay [5], 5.11% (active); in assay [6], 57.8%. Further, the growth is -3.58% (active) in [7]; 16.6% in assay [8]; 33.1% in assay [9]; -13.3% (active) in assay [10]; 15.2% in [11]; 8.32% (active) in [12]. Also, the growth in assay [13] was 57.9%; in assay [14] it was 39.2%; in assay [15], 10.2%; in assay [16] it was 43.2%; in [17] it was 11.9%; in assay [18] it was -10.4% (active). In addition, the values for the growth in [19] and in [20] were 45.1% and 18.6%, respectively.

For `C#C[C@]1(O)CC[C@H]2[C@@H]3CC=C4c5sc(-c6cccc(C)c6)nc5CC[C@]4(C)[C@H]3CC[C@@]21C`, the growth in assay [1] was 73%; in assay [2], 91.1%; in assay [3], 66.1%; in [4] it was 83.4%; in assay [5], 76.6%; in assay [6], 49.6%. Also, the growth was 70% in assay [7]; 75.4% in [8]; 32.8% in assay [9]; 107% in assay [10]; 78.5% in assay [11]; 0.702% (active) in assay [12]. Besides, the growth in assay [13] is 83%; in assay [14] it was 59.8%; in assay [15] it was 11.7%; in assay [16], 60.8%; in [17] it was 58.5%; in assay [18], 15.9%. Also, the growth in [19] is 58.5%; in assay [20] it was 58.7%.

For the compound `Cc1ccc(NC(=O)c2ccc(Nc3ncnc4c3cnn4-c3cccc(F)c3)cc2)cc1`, the growth in [1] is 99.6%; in assay [2], 96.5%; in assay [3], 103%; in [4] it was 94.7%; in assay [5], 102%; in assay [6], 102%. In addition, the growth in [7] is 96%; in [8] it was 99.9%; in assay [9], 95.8%; in assay [10], 109%; in [11] it was 104%; in assay [12] it was 96.3%. For the same compound, the growth was 101% in [13]; 95.2% in assay [14]; 92.5% in assay [15]; 97.2% in assay [16]; 103% in assay [17]; 101% in assay [18]. In addition, the growth in assay [19] is 98%; in [20], 99%.

On to `CCOc1cc(\C=N/N=C(N)/C(N)=N\N=C/c2ccc(O)c(OCC)c2)ccc1O`, for which the growth in assay [1] was 97.7%; in assay [2], 99.9%; in assay [3], 103%; in [4], 109%; in [5], 107%; in assay [6], 116%. The growth was 105% in [7]; 107% in assay [8]; 110% in assay [9]; 5.55% (active) in [10]; 111% in assay [11]; 83% in assay [12]. Moreover, the growth was 123% in assay [13]; 94.7% in [14]; 95.9% in assay [15]; 98.1% in [16]; 106% in assay [17]; 112% in assay [18]. The growth in assay [19] is 108%; in assay [20], 113%.

In the case of `CN(CCNc1ccc(C(=N)N)cc1)c1ccc(C(=N)N)cc1`, the growth was 81.3% in [1]; 52.7% in assay [2]; 71% in [3]; 112% in [4]; 47.9% in assay [5]; 62.7% in assay [6]. In addition, the growth in assay [7] was 87.6%; in assay [8], 41.9%; in assay [9], 102%; in [10], 135%; in assay [11], 66.6%; in assay [12], 74.4%. The growth in assay [13] was 84.7%; in assay [14], 91.8%; in assay [15] it was 109%; in [16], 99.4%; in [17] it was 54.3%; in [18], 101%. For the same compound, the values for the growth in [19] and in assay [20] were 55.1% and 96.1%, respectively.

In the case of `COc1ccc(-c2cn(Cc3ccc4c(Br)cc(Br)c(O)c4n3)nn2)cc1`, the growth in assay [1] is 95.5%; in [2] it was 101%; in [3], 100%; in [4] it was 98.4%; in assay [5], 105%; in [6], 80.3%. Moreover, the growth in [7] was 58.5%; in assay [8] it was 98.7%; in [9] it was 104%; in [10], 107%; in [11] it was 89.7%; in [12], 39.1%. Besides, the growth in assay [13] was 82.7%; in [14] it was 93.9%; in [15], 91.8%; in [16], 91.3%; in assay [17], 104%; in [18] it was 101%. Besides, the growth in assay [19] was 87.9%; in [20] it was 83.3%.

`Cc1nc2ccccc2c(/C=C/c2ccc(Cl)cc2)c1C(=O)/C=C/c1ccccc1`: the growth in [1] was 22.2%; in assay [2], 40.2%; in [3], 41.2%; in [4], -36.7% (active); in assay [5] it was -33% (active); in assay [6] it was 41.4%. Besides, the growth is -13.3% (active) in [7]; 21.2% in assay [8]; 7.29% (active) in assay [9]; -5.72% (active) in assay [10]; 9.75% (active) in [11]; 6.19% (active) in [12]. In addition, the growth in assay [13] was -20.4% (active); in [14], 9.11% (active); in assay [15], -41.8% (active); in assay [16] it was 51.3%; in assay [17], 10.7%; in assay [18] it was -48.8% (active). The growth in [19] is -3.79% (active); in assay [20] it was -0.144% (active).

On to `Cn1ccnc1C(=O)/C=C/c1ccc(CC(=O)Nc2cc(F)c(F)c(F)c2)cc1`, for which the growth is 8.11% (active) in assay [1]; 58.1% in assay [2]; 21.1% in assay [3]; 11.8% in assay [4]; 5.19% (active) in assay [5]; 69.4% in assay [6]. Moreover, the growth is 12.3% in [7]; 28.6% in assay [8]; 6.02% (active) in [9]; 24% in assay [10]; 3% (active) in [11]; 12.6% in [12]. Besides, the growth is 83.2% in assay [13]; 6.11% (active) in assay [14]; -15.6% (active) in [15]; 15.5% in assay [16]; 51.5% in [17]; -19.5% (active) in assay [18]. Besides, the growth in assay [19] is 80.2%; in [20] it was 62.7%.

For `CCN(CC)CCCNc1cc(OC)cc2cccnc12`, the growth in [1] is 99.3%; in [2], 92.7%; in assay [3], 107%; in assay [4], 102%; in assay [5] it was 105%; in [6] it was 124%. Moreover, the growth in [7] is 94.7%; in [8], 108%; in assay [9], 102%; in assay [10], 83.9%; in assay [11] it was 105%; in assay [12], 81.4%. For the same compound, the growth in assay [13] was 133%; in assay [14] it was 89.5%; in [15] it was 96.5%; in assay [16], 96.5%; in assay [17], 105%; in assay [18] it was 101%. Besides, the growth was 107% in assay [19] and 127% in assay [20].

Turning to `N#CC1=C(N)Oc2c(ccc3ccccc23)C1c1cc2ccccc2n2nnnc12` (stereo not given), the growth in assay [1] is 36.6%; in assay [2], 53.6%; in assay [3] it was 34%; in assay [4], 24.6%; in assay [5], 11.3%; in assay [6], 49.2%. Further, the growth was 12.3% in assay [7]; 33.4% in assay [8]; 13.4% in assay [9]; 48.4% in [10]; 19.5% in assay [11]; 4.13% (active) in assay [12]. Further, the growth in [13] is 53.4%; in assay [14] it was 32.9%; in assay [15], 11.4%; in [16], 26.3%; in [17] it was 10.7%; in assay [18], -8.31% (active). Moreover, the values for the growth in [19] and in assay [20] were 47.4% and 12.7%, respectively.

Turning to `O=c1oc2ccccc2cc1-c1nn(-c2ccccc2)cc1/C=N/Nc1nc(-c2ccccc2)c(N=Nc2ccccc2)s1`, the growth was 88.1% in assay [1]; 99.5% in assay [2]; 105% in assay [3]; 71.6% in assay [4]; 73.5% in [5]; 79.7% in assay [6]. Further, the growth in [7] is 41.5%; in assay [8] it was 50.1%; in assay [9], 90.7%; in assay [10] it was 72.8%; in assay [11], 76.8%; in assay [12] it was 21.7%. Further, the growth is 77% in assay [13]; 68.8% in assay [14]; 98.1% in [15]; 79.3% in assay [16]; 70.9% in [17]; 88.5% in [18]. In addition, the growth is 86.5% in [19] and 45.4% in assay [20].

For the compound `O=c1cc(-c2nccc3c2[nH]c2ccccc23)c2cc(Cl)ccc2o1`, the growth is 60.7% in assay [1]; 49.5% in [2]; 81.6% in [3]; 32.7% in [4]; 21.5% in [5]; 26.1% in [6]. For the same compound, the growth in assay [7] was 14.4%; in assay [8] it was 42.3%; in [9], 27.9%; in [10], 68.7%; in assay [11], 79.8%; in assay [12], 15.1%. Besides, the growth in [13] is 49.8%; in assay [14], 62.5%; in assay [15], 82.2%; in assay [16], 54.6%; in assay [17], 13.9%; in assay [18], 17.6%. In addition, the figures for the growth in assay [19] and in assay [20] were 35.4% and 17.3%, respectively.
